{"source": "PubChem BioAssay AID743269", "about": "(The Scripps Research Institute Molecular Screening Center, 2014)", "note": "Out of some 370,000 compounds screened, about 2,400 (0.65%) were called active. This excerpt belongs to a sample that is enriched for actives. Unmarked numbers belong to inactive results.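 How the source made its calls: active means inhibition above the screen-wide mean plus 3 SD (cut at about 13% in these data); inactive means the rest.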"}
{"tested_on": "HIV-1 integrase (with human LEDGF/p75)", "assay": "blockers of LEDGF/p75-dependent integrase strand transfer – biochemical, TR-FRET, high throughput, primary screen (AID 743269);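 further: signal is the Cy5 over europium emission ratio at 671 and 618 nm; 0% = plate median of compound wells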", "details": "TR-FRET IN-LEDGF/p75 DNA integration, Eu/Cy5; at 3.7 µM; stronger effect = higher value"}
{"smiles": "C=CCN(C(=O)[C@@H](CCCC)[C@@H](O)c1ccc(Cl)cc1)c1ccccc1", "inhibition": "2.74%"}
{"smiles": "C=CCN1[C@@H](Cc2ccccc2)COc2cccc(N3CCSCC3)c2S1(=O)=O", "inhibition": "1.03%"}
{"smiles": "CCOC(=O)[C@]12CCCC=C1N(Cc1ccc(OC)cc1)C(=O)[C@@H]2CC(=O)N1CCOCC1", "inhibition": "4.73%"}
{"smiles": "COc1ccc([N+](=O)[O-])cc1NC(=O)COC(=O)/C=C/c1ccco1", "inhibition": "-5.28%"}
{"smiles": "Cc1c(C)c2c(OCC(=O)N[C@@H](C(=O)O)c3ccccc3)cc3c(c2oc1=O)CCC(C)(C)O3", "inhibition": "-4.85%"}
{"smiles": "Cc1ccnc(NS(=O)(=O)c2ccc(NC(=O)c3ccc(S(=O)(=O)N4CCOCC4)cc3)cc2)n1", "inhibition": "-0.6%"}
{"smiles": "Cc1ccc(Cn2cc(CN3[C@@H](C)COc4cc(Br)ccc4S3(=O)=O)nn2)cc1", "inhibition": "4.11%"}
{"smiles": "CCCC1CCC2(CCCN2CCOC(=O)NCc2ccccc2)CC1", "note": "(stereo not drawn)", "inhibition": "-0.38%"}
{"smiles": "CCn1c(SCC(C)=O)nc2sc3c(c2c1=O)CCCC3", "inhibition": "4.15%"}
{"smiles": "C=CCOC/C=C/C#CCN(CC=C)Cc1ccc(OC)cc1OC", "inhibition": "5.5%"}
{"smiles": "Cc1cc(C)c2nc(-c3ccco3)cc(C(=O)O)c2c1", "inhibition": "57.2% (active)"}
{"smiles": "O=C(NC1CCCCN(Cc2cccc(C(F)(F)F)c2)C1=O)c1ccccc1I", "note": "(stereo not drawn)", "inhibition": "-1.97%"}
{"smiles": "O=C(O)C(CCc1ccccn1)c1ccccc1", "note": "(stereo not drawn)", "inhibition": "0.2%"}
{"smiles": "Cc1ccc(Cc2cnc(N)s2)o1", "inhibition": "31.2% (active)"}
{"smiles": "COC(=O)C[C@@H]1CC[C@H]2[C@@H](COc3ccc(NS(=O)(=O)CC(F)(F)F)cc3C(=O)N2C)O1", "inhibition": "-3.99%"}
{"smiles": "CC(=O)OCC1(O)CC23CCC4c5ccoc5CCC4(C)C2CCC1C3", "note": "(stereo not drawn)", "inhibition": "36.9% (active)"}
{"smiles": "Nc1[nH]c(/C=C2/CCCCC2n2[nH]c(=O)n(-c3ccccc3)c2=O)c(Cc2ccccc2)[n+]1Cc1ccccc1", "note": "(stereo not drawn)", "inhibition": "3.55%"}
{"smiles": "Cc1ccc(/C=N/NC(=O)c2sccc2OCc2ccc(F)cc2)cc1", "inhibition": "-2.37%"}
{"smiles": "O=C(Nc1nc(-c2ccco2)c(-c2ccco2)s1)c1ccco1", "inhibition": "68.8% (active)"}
{"smiles": "COc1ccnc(C(=O)N2CCC(Oc3cccnc3)CC2)c1", "inhibition": "-0.27%"}
{"smiles": "CCCn1c(C)cc(/C=C(\\C#N)C(=O)OCC(=O)Nc2cc(OC)c(OC)c(OC)c2)c1C", "inhibition": "4.46%"}
{"smiles": "COC(=O)[C@@]12CCCCC=C1N(CCc1ccc(Cl)cc1)C(=O)[C@H]2CC(=O)NCc1ccc(OC)c(OC)c1", "inhibition": "2.21%"}
{"smiles": "COc1ccc(C(=O)CSc2n[nH]c(N)n2)cc1", "inhibition": "-3.51%"}
